# Data from ChEMBL document CHEMBL1157539, “Thousands of chemical starting points for antimalarial lead identification” (Nature, 2010).
# Test system: Plasmodium falciparum
# Experiment: GSK_TCMDC: Inhibition of Plasmodium falciparum 3D7 in whole red blood cells, using parasite LDH activity as an index of growth. Test compounds present at 2uM
# Type: functional
row,Compound,Inhibition [%]
1,CC1CN(c2ccc(NC(=O)c3cccs3)cc2)CCN1Cc1cccc(F)c1.O=C(O)C(F)(F)F (stereo not given),96
2,COc1ccccc1C1CC(c2ccccc2)=NN1C(=O)c1ccccc1 (stereo not given),100
3,CCN(CC)CCn1c(=N)n(CC(O)c2ccc(Cl)c(Cl)c2)c2ccccc21.Cl (stereo not given),99
4,CC(O)C1CCCCN1C(=O)c1cccc(-c2ccc(-c3nc4ccccc4[nH]3)s2)c1 (stereo not given),100
5,COc1cc(Cc2cnc(N)nc2N)cc(OCCCCCCN2C(=O)c3ccccc3C2=O)c1OC,95
6,Cc1ccc(C(=O)NC2CCN(CCNC(=O)Nc3cc(C)nc4ccccc34)CC2)cc1,98
7,O=C(Nc1cccc(-c2ccc(-c3nc4cc(F)ccc4[nH]3)cc2)c1)c1ccoc1,85
8,COc1cc(Nc2nccn3c(-c4ccsc4)cnc23)cc(OC)c1OC,93
9,CCCC(=O)NC(c1cccs1)c1cc(Cl)c2cccnc2c1O (stereo not given),87
10,Oc1ccc(-c2cncc(NCc3ccc(F)c(F)c3)c2)cc1,95
11,COc1ccc(C(=O)O)cc1OCc1ccccc1,99
12,Cc1c(F)cc(C(=O)NC2CC2)cc1-c1ccc2c(cnn2S(=O)(=O)c2ccc(Cl)s2)c1,81
13,C[C@H](NC(=O)c1c(CN2CCC(NC(=O)CC(C)(C)C)CC2)c(-c2cccs2)nc2ccccc12)C1CCCCC1,91
14,Cc1cc(-c2ccc3occ(CCN)c3c2)cnc1N,92
15,CC(C)CCCC(C)(C)NC[C@@H](O)[C@H](Cc1ccccc1)NC(=O)c1cc(NC(C)C)cc(N2CCCCS2(=O)=O)c1.O=CO,98
16,COc1ccc(Nc2c3ccc(Cl)cc3nc3ccc(OC)cc23)cc1.Cl,94
17,Cc1ccc(-c2ccn(Cc3ccc(OCc4ccccc4)cc3)n2)cn1.Cc1ccc(-c2ccnn2Cc2ccc(OCc3ccccc3)cc2)cn1,93
18,Cc1sc2cc(Cl)cc(Cl)c2c1S(=O)(=O)Nc1ccc2nccc(N3CCNCC3)c2c1.Cl,100
19,Fc1ccc2[nH]c(-c3cccc(-c4cccc(CN5CCN(c6ccncc6)CC5)c4)c3)nc2c1.O=C(O)C(F)(F)F,100
20,COc1ccc(Cc2c(C)nc3nc(N)nc(N)c3c2C)cc1OC.Cl,93

row,Compound,Inhibition [%]
1,O=C(Cn1c(CCc2cccc(F)c2F)cc(=O)c2ccccc21)N(Cc1ccc(-c2ccc(C(F)(F)F)cc2)cc1)C1CCN(CCO)CC1.O=C(O)C(O)C(O)C(=O)O,91
2,Cc1cc(OCCCN2CCCCC2)ccc1NC(=O)COc1ccc(Cl)cc1C(=O)c1cc(C#N)cc(C(F)(F)F)c1,87
3,Cc1cccc(Nc2nc3nonc3nc2Nc2cccc(Cl)c2Cl)c1C,91
4,CNC(=O)/C=C/c1cc(NC(=O)Nc2cc(C)nc3c(F)cccc23)ccc1OC,98
5,COCCOc1ccc(C(F)(F)F)cc1NC(=O)Cc1c(F)cccc1Cl,88
6,Cc1cccc2nc(-c3cccc(-c4cccc(CNCc5cnn(-c6ccccc6)n5)c4)c3)[nH]c12.O=C(O)C(F)(F)F,99
7,CCCCCCCCN1CCCN(C(=O)c2cccc(NC(=O)Nc3ccc4ccccc4c3)c2)CC1.O=C(O)C(F)(F)F,97
8,COc1ccc(CNCc2ccsc2)cc1-c1ccc(OC)c(S(=O)(=O)NCCN2CCCC2)c1.O=C(O)C(F)(F)F,97
9,COc1ccc(Cl)cc1N1CCN(CCCNC(=O)c2ccc(-c3nc4cc(Cl)c(F)cc4[nH]3)cc2)CC1,100
10,Cc1ccc(C(=O)Nc2ccc(C)c(OC3CCN(CCC(C)C)C3)c2)cc1.O=C(O)C(F)(F)F (stereo not given),99
11,COc1cc(-c2cc3cc(Cl)c(Cl)cc3[nH]2)ccc1C(=O)NC1CCN(Cc2ccccc2)CC1.O=C(O)C(F)(F)F,100
12,CC(=O)Oc1c(C(=O)C2CCC(C(C)(C)C)CC2)c(OC(C)=O)c2ccccc2c1OC(C)=O (stereo not given),96
13,CCC[C@@H]([C@@H](CC(C)C)C(=O)N[C@H](C(=O)Nc1nccs1)C(C)(C)SCCNC(=O)OCC)N(O)C=O,95
14,COc1ccc2nccc([C@@H](O)CN3CCC(NCc4cnc5c(c4)NC(=O)CS5)CC3)c2c1.O=C(O)C(=O)O,87
15,CCCC(=O)Nc1ccc(OCCCN(Cc2ccccc2C(F)(F)F)c2ccc(C#N)c(C(F)(F)F)c2)cc1,89
16,CCN(CC)C(=S)N/N=C1/C(=O)Nc2c(C)cccc21,94
17,COc1ccc2nccc([C@@H](O)CN3CCC(NCc4nc5c(cc4Cl)OCC(=O)N5)C(F)C3)c2c1.Cl (stereo not given in full),84
18,Cl.c1ccc2c(NCCCCCCNc3ccnc4ccccc34)ccnc2c1,100
19,CCOC(=O)c1ccc(N2CCN(CCCNC(=O)/C(=C/C=C/c3cc4cc(Cl)c(Cl)cc4[nH]3)OC)CC2)cc1,93
20,CN(C)CCNC(=O)[C@H](CC1CCCCC1)NC(=O)c1ccc(O)c(-c2ccc(Cl)c(Cl)c2)c1,98
